MCF10A rereplic – inducers of DNA re-replication in MCF 10A breast cells; AID 624296; MCF 10A DNA re-replication, Hoechst nuclear intensity, 48 h; 350,000 compounds, 2.9% hits; Potency, µM (top dose mostly 46.1 µM), inactives show at the top dose activity, positive = re-replication, most hits filed as activators; further: potency means the concentration at half of the fitted maximal effect; % of control where 0% means no effect; nearly all actives have a fitted effect of over 50% in size
KB-3-1 tox – KB-3-1 parental cell cytotoxicity | 400,000 compounds, 1.4% hits | Potency, µM (top dose mostly 46.1 µM), actives largely listed as cytotoxic | KB-3-1 viability, CellTiter-Glo ATP luminescence, 72 h | AID 1347075; further: potency means the concentration at half of the fitted maximal effect; on the % scale 0 is the no-effect control and ±100 the full control effect; nearly all actives have a fitted effect of over 60% in size
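Cytotoxicity measured as CellTiter-Glo luminescence after 72 h at 37 C. Compound titrations were pinned onto drug-naive KB-3-1 parental adenocarcinoma cells grown in DMEM with 10% FBS, and normalized data fitted to concentration-response curves.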
SW480 rereplic – inducers of DNA re-replication in SW480 colon cancer cells; SW480 DNA re-replication, Hoechst DNA content imaging, 48 h; 340,000 compounds, 1.8% hits; Potency, µM (series often up to 46.1 µM), for the others: top-dose re-replication activation, hits mostly activators; further: potency means the concentration at half of the fitted maximal effect; % of control where 0% means no effect; nearly all actives have a fitted effect of over 55% in size
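Image-based read-out: total Hoechst fluorescence of nuclei (405 nm excitation, 500-530 nm emission), with hits raising the fraction of high-intensity nuclei. SW480 colon cells incubated 48 hr with compounds at 37 C.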
IL1B secr inh – inflammasome signaling inhibition, IL-1 beta readout. THP-1 LPS/ATP IL-1B secretion, AlphaLISA, 16 h; hits give low values. activity change, % at 57.5 µM. 360,000 compounds, 4.7% hits. AID 743279; in the data active means activity change below about -50%; inconclusive means mostly about -30% to -49%; further: on the % scale 0 is the no-effect control and ±100 the full control effect
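THP-1 cells pretreated 1 hr with compounds (up to 57.5 uM final), then stimulated with LPS (250 ng/mL final) plus ATP (1.25 mM final); secreted IL-1B measured by AlphaLISA after 16 hr, decreased signal indicating inhibition.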
KB-V1 MDR tox – KB-V1 MDR subline cytotoxicity | KB-V1 MDR cells viability, CellTiter-Glo, 72 h | 400,000 compounds, 3.4% hits | Potency, µM (series often up to 46.1 µM), usual class: cytotoxic; further: potency means the concentration at half of the fitted maximal effect; on the % scale 0 is the no-effect control and ±100 the full control effect; nearly all actives have a fitted effect of over 60% in size
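KB-V1 MDR subline cells in DMEM (phenol-red free, 10% FBS) exposed to compounds in qHTS concentration series for 72 h at 37 degrees C. Viability read by CellTiter-Glo luminescence; concentration-effect curves fitted after normalization and correction.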
The depositor's hits bear a star; i = inactive; ? = inconclusive; · = no result given; [ ] = another dose, or the depositor's remark. Sampled rows, rich in hits. Any-hit rate of the full collection: about 9.9%. Unless noted, the call rests on the fitted dose curve; in most records, active means well fitted curve in the direction sought with a large enough effect; inconclusive means small, poorly fitted or top-dose-only effect, or another doubt; inactive means no such curve, though single readings can be large; an effect the other way counts as inactive or inconclusive.

SMILES	MCF10A rereplic	KB-3-1 tox	SW480 rereplic	IL1B secr inh	KB-V1 MDR tox
Cn1c(N)c(C(=O)COC(=O)COc2ccc(Cl)cc2Cl)c(=O)n(C)c1=O	-1%	i	-1%	7	i
O=C(OCC(=O)N1CCN(Cc2ccccc2)CC1)c1cc(Cl)ccc1[N+](=O)[O-]	-3%	i	-7%	26	?
CN1CCN(CCCNC(=O)c2ccc(/C=C3\Sc4ccccc4N(Cc4ccccc4F)C3=O)cc2)CC1	16µM*	i	21µM*	-13	i
Cc1ccc(C)c(C(O)c2ncc(-c3cccc(C(F)(F)F)c3)[nH]2)c1 (stereo not given)	·	i	·	-54*	i
Nc1cc(S(=O)(=O)N2CCCCC2)ccc1N1CCCCC1	4%	?	-3%	-7	18µM*
Cc1cc2c(=O)n(Cc3ccco3)c(SCC(=O)N3CCCc4ccccc43)nc2s1	-2%	i	14%	-67*	?
N#CCSc1nnc(SCC#N)s1	-4%	i	-2%	-71*	i
COc1ccc(OC)c(N(CCN2C(=O)c3ccccc3C2=O)C(=O)C2CCC(=O)C2C)c1 (stereo not given)	·	i	·	4	i
CCOC(=O)c1c(CN2CCOCC2)n(-c2ccccc2)c2cc(Br)c(O)cc12	-1%	i	-22%	-15	i
Nc1o[nH]c(=O)c1C1CCCCC1	-1%	i	-3%	-11	i
Cc1ccc(S(=O)(=O)c2c(N)n(Cc3ccco3)c3nc4ccccc4nc23)cc1	?	?	?	-7	i
CC(NC(=O)COc1ccccc1-c1ccccc1)c1ccccc1 (stereo not given)	4.6µM*	i	10%	-23	i

Screening results (PubChem)
